PubChem BioAssay (EPA / NIEHS)
Active and inactive are the calls of the source. The calls were made as follows: active = hit-call score of the fitted dose curve at least 0.9, where 1 is the maximum; inactive = score below 0.9.

Experiments:
Details in all cases: mRNA level, 48 h; actives raise or lower the signal
[1] = read-out: Alpha-fetoprotein (AFP) gene, AFP (gene 174); assay: LTEA_HepaRG_AFP: Life Technologies and Expression Analysis (LTEA) Assay for Alpha-fetoprotein (AFP) gene using HepaRG (AID 2283472)
In short: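 HepaRG, single lot; 48 h post-plating -> serum-free induction medium; cpd 8-pt, 100 uM top, half-log, 0.5% DMSO, duplicate, 48 h. RNA -> qRT-PCR AFP, norm ACTB/GAPDH/POLR2A. Bidirectional fit vs DMSO.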

BCL2L11 (gene 10018) = assay: LTEA_HepaRG_BCL2L11: Life Technologies and Expression Analysis (LTEA) Assay for Bcl-2 (BCL2L11) gene using HepaRG (AID 2283473)
In short: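 HepaRG, 48 h exposure, 8-pt half-log series from 100 uM in 0.5% DMSO, duplicates; qRT-PCR (Fluidigm TaqMan) for BCL2L11, housekeeping-normalized; bidirectional curve fit relative to DMSO baseline.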

[2] = read-out: Apolipoprotein A-V (APOA5) gene, APOA5 (gene 116519); assay: LTEA_HepaRG_APOA5: Life Technologies and Expression Analysis (LTEA) Assay for Apolipoprotein A-V (APOA5) gene using HepaRG (AID 2283474)
In short: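 HepaRG, 48 h chemical exposure in serum-free induction medium, 8-pt half-log series (top 100 uM), 0.5% DMSO vehicle, duplicates. Readout: APOA5 mRNA by qRT-PCR, housekeeping-normalized; bidirectional fit vs DMSO baseline.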

[3] = read-out: Apoptosis regulator Bcl-2 (Homo sapiens) (UniProt P10415); assay: LTEA_HepaRG_BCL2: Life Technologies and Expression Analysis (LTEA) Assay for Bcl-2 gene using HepaRG (AID 2283475)
In short: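 HepaRG, plated 48 h then switched to serum-free induction medium; dosed 48 h, 8 conc. (max 100 uM, half-log steps), duplicate, 0.5% DMSO. Lysis in RLT, RNA isolated, TaqMan qRT-PCR for BCL2; ACTB/GAPDH/POLR2A normalisation; bidirectional fit vs DMSO.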

[4] = read-out: Bcl-2 (BID) gene, BID (gene 637); assay: LTEA_HepaRG_BID: Life Technologies and Expression Analysis (LTEA) Assay for Bcl-2 (BID) gene using HepaRG (AID 2283476)
In short: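 Transcript levels of BID, measured by qRT-PCR and normalized to three housekeeping genes, were fitted bidirectionally against DMSO controls. Cells were HepaRG, dosed 48 h at up to 100 uM.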

Caspase-3 (Homo sapiens) = Caspase-3 (Homo sapiens) (UniProt P42574); assay: LTEA_HepaRG_CASP3: Life Technologies and Expression Analysis (LTEA) Assay for cysteine-aspartic acid protease (CASP3) using HepaRG (AID 2283477)
Chain of Caspase-3 (Homo sapiens) (P42574 whole entry, looked up): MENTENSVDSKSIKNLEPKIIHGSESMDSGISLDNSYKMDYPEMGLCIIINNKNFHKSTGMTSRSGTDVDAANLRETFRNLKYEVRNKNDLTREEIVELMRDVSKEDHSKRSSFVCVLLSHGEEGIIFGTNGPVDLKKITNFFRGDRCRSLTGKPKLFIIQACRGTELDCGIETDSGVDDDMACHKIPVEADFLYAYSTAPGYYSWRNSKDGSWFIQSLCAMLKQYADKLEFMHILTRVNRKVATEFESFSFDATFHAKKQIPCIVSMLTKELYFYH
In short: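 HepaRG, 48 h exposure, 8 conc. (top 100 uM, half-log steps, duplicate), 0.5% DMSO vehicle; qRT-PCR of CASP3 transcript, housekeeping-normalised (ACTB/GAPDH/POLR2A); bidirectional curve fit vs DMSO baseline.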

[5] = read-out: Cytochrome P450 (CYP24A1), CYP24A1 (gene 1591); assay: LTEA_HepaRG_CYP24A1: Life Technologies and Expression Analysis (LTEA) Assay for Cytochrome P450 (CYP24A1) using HepaRG (AID 2283478)
In short: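 qRT-PCR read-out: CYP24A1 transcript levels normalized to three housekeeping genes, bidirectional curve fits against 0.5% DMSO baseline. Human HepaRG cells treated 48 h with chemicals at eight concentrations from 100 uM in half-log steps.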

[6] = read-out: Cytochrome P450 (CYP1A2), CYP1A2 (gene 1544); assay: LTEA_HepaRG_CYP1A2: Life Technologies and Expression Analysis (LTEA) Assay for Cytochrome P450 (CYP1A2) using HepaRG (AID 2283479)
In short: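 HepaRG, 48 h exposure, top 100 uM, half-log 8-pt, 0.5% DMSO vehicle, duplicates. Readout: TaqMan qRT-PCR of CYP1A2 mRNA, housekeeping-normalized (ACTB/GAPDH/POLR2A). Gain/loss fit relative to DMSO baseline.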

[7] = read-out: cysteine-aspartic acid protease (CASP8), CASP8 (gene 841); assay: LTEA_HepaRG_CASP8: Life Technologies and Expression Analysis (LTEA) Assay for cysteine-aspartic acid protease (CASP8) using HepaRG (AID 2283480)
In short: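 HepaRG, 48 h exposure, duplicate wells; 8 conc, half-log from 100 uM, 0.5% DMSO. Serum-free induction medium. CASP8 mRNA by TaqMan qRT-PCR, norm. ACTB/GAPDH/POLR2A; gain/loss fitted vs DMSO.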

[8] = read-out: Cytochrome P450 (CYP2B6), CYP2B6 (gene 1555); assay: LTEA_HepaRG_CYP2B6: Life Technologies and Expression Analysis (LTEA) Assay for Cytochrome P450 (CYP2B6) using HepaRG (AID 2283481)
In short: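 Read-out is CYP2B6 mRNA by TaqMan qRT-PCR, normalized to three housekeeping genes and fitted bidirectionally against 0.5% DMSO baseline. Human HepaRG cells received test chemicals for 48 h, top concentration 100 uM, half-log dilutions.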

[9] = read-out: Cytochrome P450 2C19 (Homo sapiens) (UniProt P33261); assay: LTEA_HepaRG_CYP2C19: Life Technologies and Expression Analysis (LTEA) Assay for CYP2C19 using HepaRG (AID 2283482)
In short: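 HepaRG, 48 h chemical exposure, 8-pt half-log series from 100 uM in 0.5% DMSO, duplicates. Readout: CYP2C19 mRNA by TaqMan qRT-PCR, housekeeping-normalized. Bidirectional fit vs DMSO baseline; phenobarbital 1mM as induction control.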

CYP2C8 (gene 1558) = assay: LTEA_HepaRG_CYP2C8: Life Technologies and Expression Analysis (LTEA) Assay for CYP2C8 using HepaRG (AID 2283483)
In short: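 CYP2C8 mRNA induction or loss, by qRT-PCR normalized to ACTB/GAPDH/POLR2A, is read in HepaRG cells after 48 h treatment. Concentrations run from 100 uM down in half-log dilutions, with 0.5% DMSO as vehicle and baseline.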

CYP2C9 (gene 1559) = assay: LTEA_HepaRG_CYP2C9: Life Technologies and Expression Analysis (LTEA) Assay for CYP2C9 using HepaRG (AID 2283484)
In short: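 Cells plated 48 h, switched to serum-free induction medium, then treated in duplicate for 48 h at eight concentrations (max 100 uM, 0.5% DMSO). RNA then analysed by qRT-PCR for CYP2C9; curves fitted in both directions relative to DMSO.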

CYP2E1 (gene 1571) = assay: LTEA_HepaRG_CYP2E1: Life Technologies and Expression Analysis (LTEA) Assay for CYP2E1 using HepaRG (AID 2283485)
In short: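 Human liver line HepaRG, plated 48 h, then serum-free induction medium + chemical x 48 h; 8-pt CRC from 100 uM, half-log, 0.5% DMSO, n=2. Readout: CYP2E1 mRNA qRT-PCR vs ACTB/GAPDH/POLR2A; bidirectional fit vs DMSO.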

CYP4A11 (gene 1579) = assay: LTEA_HepaRG_CYP4A11: Life Technologies and Expression Analysis (LTEA) Assay for CYP4A11 using HepaRG (AID 2283486)
In short: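 CYP4A11 transcript levels were quantified by TaqMan qRT-PCR after HepaRG human liver cells were treated for 48 hours with test chemicals (top 100 uM, half-log dilutions, 0.5% DMSO). Gain or loss of signal was fitted relative to DMSO.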

[10] = read-out: Cytochrome P450 3A4 (Homo sapiens) (UniProt P08684); assay: LTEA_HepaRG_CYP3A4: Life Technologies and Expression Analysis (LTEA) Assay for CYP3A4 using HepaRG (AID 2283487)
In short: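 Differentiated HepaRG cells in serum-free induction medium exposed in duplicate for 48 h to 8 half-log concentrations up to 100 uM in 0.5% DMSO. CYP3A4 mRNA measured by qRT-PCR normalized to ACTB, GAPDH and POLR2A; bidirectional fit versus DMSO.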

[11] = read-out: DNA damage-inducible transcript 3 (DDIT3), DDIT3 (gene 1649); assay: LTEA_HepaRG_DDIT3: Life Technologies and Expression Analysis (LTEA) Assay for DNA damage-inducible transcript 3 (DDIT3) using HepaRG (AID 2283488)
In short: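 HepaRG plated 48 h, switched to serum-free induction medium, dosed 48 h (100 uM top, half-log, 8 pts, 0.5% DMSO, n=2); RNA isolated; DDIT3 by qRT-PCR; bidirectional curve fit vs DMSO.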

[12] = read-out: Pro-epidermal growth factor (Homo sapiens) (UniProt P01133); assay: LTEA_HepaRG_EGF: Life Technologies and Expression Analysis (LTEA) Assay for Epidermal growth factor (EGF) using HepaRG (AID 2283489)
In short: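 qRT-PCR readout of EGF transcript after 48 h chemical exposure of HepaRG cells; eight concentrations from 100 uM down in half-log steps, duplicate wells, 0.5% DMSO vehicle. Bidirectional curve fitting against DMSO baseline.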

[13] = read-out: Early growth response protein 1 (EGR1) transcription factor, EGR1 (gene 1958); assay: LTEA_HepaRG_EGR1: Life Technologies and Expression Analysis (LTEA) Assay for Early growth response protein 1 (EGR1) transcription factor using HepaRG (AID 2283490)
In short: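 Read-out is EGR1 mRNA level by qRT-PCR, normalized to three housekeeping genes and analysed for gain or loss of signal against 0.5% DMSO. Source cells: human HepaRG, treated 48 h at up to 100 uM in half-log dilutions.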

[14] = read-out: Ezrin (EZR), EZR (gene 7430); assay: LTEA_HepaRG_EZR: Life Technologies and Expression Analysis (LTEA) Assay for Ezrin (EZR) using HepaRG (AID 2283491)
In short: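 Differentiated human HepaRG cells, 48 h after plating, were exposed in serum-free induction medium for 48 hours to eight half-log concentrations up to 100 uM in 0.5% DMSO. EZR mRNA was measured by TaqMan qRT-PCR, normalized to ACTB, GAPDH and POLR2A, and fitted bidirectionally against DMSO.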

Measured: AC50

Chain of Apoptosis regulator Bcl-2 (Homo sapiens) (P10415 whole entry, looked up): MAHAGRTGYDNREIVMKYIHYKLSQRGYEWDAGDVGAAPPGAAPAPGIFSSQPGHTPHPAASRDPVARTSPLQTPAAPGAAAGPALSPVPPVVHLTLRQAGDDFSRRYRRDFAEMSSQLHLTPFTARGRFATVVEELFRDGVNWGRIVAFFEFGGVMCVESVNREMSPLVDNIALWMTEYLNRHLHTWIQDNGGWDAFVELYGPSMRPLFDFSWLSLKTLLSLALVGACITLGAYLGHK
Chain of Cytochrome P450 3A4 (Homo sapiens) (P08684 whole entry, looked up): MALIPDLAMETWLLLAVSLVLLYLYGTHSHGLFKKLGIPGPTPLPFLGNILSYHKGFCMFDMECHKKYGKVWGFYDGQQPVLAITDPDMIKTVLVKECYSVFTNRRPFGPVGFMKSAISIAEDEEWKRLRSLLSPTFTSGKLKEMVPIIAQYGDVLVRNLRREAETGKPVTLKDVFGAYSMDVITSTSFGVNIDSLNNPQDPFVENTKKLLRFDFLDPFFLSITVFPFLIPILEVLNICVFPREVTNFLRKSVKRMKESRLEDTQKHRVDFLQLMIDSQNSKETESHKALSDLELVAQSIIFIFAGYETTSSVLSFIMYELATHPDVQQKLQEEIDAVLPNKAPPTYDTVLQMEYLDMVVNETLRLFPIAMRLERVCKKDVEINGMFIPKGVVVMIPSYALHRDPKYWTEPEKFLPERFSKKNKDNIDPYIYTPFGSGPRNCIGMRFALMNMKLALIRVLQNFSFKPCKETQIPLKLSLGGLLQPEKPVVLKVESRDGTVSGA
Chain of Cytochrome P450 2C19 (Homo sapiens) (P33261 whole entry, looked up): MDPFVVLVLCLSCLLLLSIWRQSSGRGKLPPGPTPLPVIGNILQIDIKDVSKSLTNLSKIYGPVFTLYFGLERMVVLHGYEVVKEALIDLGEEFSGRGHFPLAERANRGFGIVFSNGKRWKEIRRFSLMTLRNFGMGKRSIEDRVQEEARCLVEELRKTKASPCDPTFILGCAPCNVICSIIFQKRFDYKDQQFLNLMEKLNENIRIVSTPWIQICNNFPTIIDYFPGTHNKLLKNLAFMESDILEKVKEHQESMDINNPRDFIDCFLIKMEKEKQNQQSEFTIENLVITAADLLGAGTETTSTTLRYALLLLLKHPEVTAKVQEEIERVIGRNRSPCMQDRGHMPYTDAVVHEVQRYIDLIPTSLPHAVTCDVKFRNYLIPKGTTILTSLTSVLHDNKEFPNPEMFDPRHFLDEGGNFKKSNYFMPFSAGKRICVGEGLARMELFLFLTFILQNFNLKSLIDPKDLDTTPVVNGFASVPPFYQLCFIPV

CCN(Cc1cccc(S(=O)(=O)O)c1)c1ccc(C(=C2C=CC(=[N+](CC)Cc3cccc(S(=O)(=O)O)c3)C=C2)c2ccccc2S(=O)(=O)[O-])cc1
inactive: all assays above

Cc1ncc(CO)c(CO)c1O
not listed: [14]
inactive: all other assays above

CCN(Cc1cccnc1)C(=O)c1cccc(Cl)c1[C@]1(C)C(=O)N(Cc2ccc(OC)cc2OC)c2ccc(Cl)cc21
active: [1] 19.4 µM | [2] 11.4 µM | [3] 11.4 µM | [6] 22.2 µM | [7] 12.5 µM | [8] 25.8 µM | [9] 26.1 µM | CYP2C8 (gene 1558) 25.8 µM | CYP2C9 (gene 1559) 26.2 µM | CYP2E1 (gene 1571) 16.1 µM | CYP4A11 (gene 1579) 16.7 µM | [10] 25.9 µM | [11] 11.5 µM | [12] 15.5 µM
inactive: BCL2L11 (gene 10018) | [4] | Caspase-3 (Homo sapiens) | [5] | [13]

CCCCCCCCCC(=O)O
not listed: [10] | [12] | [14]
inactive: all other assays above

Cc1ccc(C(C)C)cc1
not listed: [10] | [12] | [14]
inactive: all other assays above

Clc1cc(Cl)c2c(c1)N=C1CCCCCN1C2
active: [1] 25 µM | [6] 2.21 µM | [8] 6.27 µM | CYP2C8 (gene 1558) 6.18 µM | CYP2E1 (gene 1571) 32.1 µM | [10] 11.1 µM
inactive: all other assays above
